# Experimental data published in PubChem BioAssay.
# What was measured:
# Experiment in all cases: inhibition of PEG-3 promoter-driven reporter – cell-based, HeLa, luciferase, CREF/GAPDH counter-screen panel, dose response (AID 624167)
# PEG-3 [1] = biological target: PEG-3 (UniProt Q6IN02); conditions: CREF/GAPDH counter-screens; HeLa PEG-Prom luciferase reporter, overnight, run 1, dose range 1, at 100 µM (top of the series) unless noted
# PEG-3 [2] = biological target: PEG-3 (UniProt Q6IN02); conditions: CREF/GAPDH counter-screens; HeLa PEG-Prom luciferase reporter, overnight, run 2, dose range 1, at 100 µM (top of the series) unless noted
# Rat fibroblasts (CREF) [3] = conditions: CREF/GAPDH counter-screens; run 1, dose range 1, at 100 µM (top of the series)
# Rat fibroblasts (CREF) [4] = conditions: CREF/GAPDH counter-screens; run 2, dose range 1, at 100 µM (top of the series)
# PEG-3, sequence (Q6IN02 whole entry, looked up): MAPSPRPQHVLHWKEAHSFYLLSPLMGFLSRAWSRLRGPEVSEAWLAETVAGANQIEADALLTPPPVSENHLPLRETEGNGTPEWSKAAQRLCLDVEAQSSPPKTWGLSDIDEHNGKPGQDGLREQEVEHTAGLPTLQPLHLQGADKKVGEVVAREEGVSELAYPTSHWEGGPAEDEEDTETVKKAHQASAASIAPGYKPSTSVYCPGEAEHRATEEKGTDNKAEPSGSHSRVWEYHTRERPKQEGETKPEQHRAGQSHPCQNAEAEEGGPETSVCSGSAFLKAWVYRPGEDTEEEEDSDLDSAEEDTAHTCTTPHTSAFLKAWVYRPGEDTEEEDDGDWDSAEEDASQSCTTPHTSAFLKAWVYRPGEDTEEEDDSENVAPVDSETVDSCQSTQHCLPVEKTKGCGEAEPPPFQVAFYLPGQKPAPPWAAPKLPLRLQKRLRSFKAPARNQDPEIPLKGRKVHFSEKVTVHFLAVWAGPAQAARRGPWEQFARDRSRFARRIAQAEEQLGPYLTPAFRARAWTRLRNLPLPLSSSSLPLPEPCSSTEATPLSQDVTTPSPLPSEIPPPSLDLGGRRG
Structure (SMILES),inhibition (PEG-3 [1]) [%],inhibition (PEG-3 [2]) [%],inhibition (Rat fibroblasts (CREF) [3]) [%],inhibition (Rat fibroblasts (CREF) [4]) [%]
Cc1ccccc1OCC(=O)Nc1cccc(C(=O)O)c1,99.1,95.1,95.9,68.4
COC1=C(Br)C(=O)c2ncccc2C1=O,99.3,98.6,95.3,97.8
O=C(Nc1nc2cc3c(cc2s1)OCCO3)c1ccco1,97.8,95.5,92.9,95.1
Oc1[nH]c2ccc(Br)cc2c1N=NC(=S)N1CCOCC1,102,99,30.5,99.1
Cc1ccc(OCC(=O)c2cc(C)n(-c3ccccc3)c2C)c([N+](=O)[O-])n1,77.6,74.5,-20,-61.9
Cc1ccc(NC(=S)NC(=O)c2ccc(F)cc2)cc1S(=O)(=O)Nc1ccccc1Cl,70.7,36.1,-12,91.7
O=[N+]([O-])c1ccc(S(=O)(=O)c2ccccc2)nc1,99.3,101,99.3,98.6
OCCNc1c2ccccc2nc2ccccc12,99.6,98.1,73.9,94.8
O=C(NC(=O)c1ccccc1)Nc1ccccn1,98.8,94,95.3,96.8
CCCCC(=O)NC(c1ccccc1)c1ccc2cccnc2c1O (stereo not drawn),90.4,93.6,-26,-7.89
CCN(CCO)c1ccc(N=Nc2cc(C)[nH]n2)cc1,95.5,98.9,99.4,98.6
O=C1C=CC(=O)N1c1ccc(-c2nc3ccccc3o2)cc1,99.3,101,101,100
Cc1ccc(-n2c(N)c(C(=O)Nc3c(C)n(C)n(-c4ccccc4)c3=O)c3nc4ccccc4nc32)cc1,52.5,62.7,89.4,83.7
O=c1oc2ccccc2cc1-c1cn2ccccc2n1,92.7,94.2,94.6,93.7
C/C(=N\NC(=O)c1cc(C2CC2)nc2ccccc12)c1ccc(O)cc1O,59.9,61.4,31.4,65.1
CC(=O)NC(c1ccc(Cl)cc1)c1ccc2cccnc2c1O (stereo not drawn),97.5,88.3,4.58,23
COc1ccc(C(=O)NNC(=O)c2ccccn2)cc1,102,95.9,100,98.5
CCOc1ccc(NC(=O)Nc2cccc(C(=O)O)c2)cc1,98,94.6,91.9,94.1
Cc1cc(/C=N/Nc2ncnc(N)c2[N+](=O)[O-])c(C)n1-c1ccccc1,93.6,87,91.1,93.5

Structure (SMILES),inhibition (PEG-3 [1]) [%],inhibition (PEG-3 [2]) [%],inhibition (Rat fibroblasts (CREF) [3]) [%],inhibition (Rat fibroblasts (CREF) [4]) [%]
O=C(/C=C\Nc1ccc2c(c1)OCO2)c1ccccn1,102,95.1,98.9,97.2
O=C(O)c1ccc(N/N=C/c2ccc3c(c2)OCO3)cc1,98,102,67.2,62.5
COc1ccccc1Nc1nc(-c2sc(NC(=O)c3ccco3)nc2C)cs1,38,52.5,35.4,40.3
O=c1cc(-c2ccc(O)cc2)oc2ccc3ccccc3c12,99.4,101,98.1,97.1
CCCC(=O)NC(c1ccc(C)cc1)c1ccc2cccnc2c1O (stereo not drawn),96.2,83.5,3.2,23.3
O=c1c2ccccc2cnn1-c1nc2ccccc2[nH]1,98.4,99.5,101,100
CCC(=O)NC(c1cccs1)c1cc(Cl)c2cccnc2c1O (stereo not drawn),100,99.5,38.2,97.6
CCCCCN1C=CC(=C2C(=O)c3ccccc3C2=O)C=C1,102,99.1,98.2,98.3
COc1cccc(/C=N/NC(=O)c2ccc(-c3ccccc3)cc2)c1O,81,79.7,69.8,67.6
COc1cc(Nc2c3ccccc3nc3ccccc23)cc(OC)c1OC,102,102,92.9,72.1
CN(C)c1ccc(/C=C(\C#N)c2ccccn2)cc1,81.8,84.6,98.2,99
CCSc1nc2ccccc2n1C(=O)/C=C\c1ccc(OC)c(OC)c1,99.4,95.2,46.8,91.8
COc1cc(CNCCCN2CCOCC2)cc(Br)c1OCc1ccc(Cl)cc1,99.2,101,100,99.1
CN(C)c1ccc(/C=C2\SC(=O)N(CCc3nnc(N)s3)C2=O)cc1,62,77.4,83,82.3
COc1ccc(-n2cc(-c3ccccc3)c3c(N4CCOCC4)ncnc32)cc1,94.2,101,69.3,67.2
Cc1ccc2nc(C)cc(Nc3ccc([N+](=O)[O-])cc3)c2c1,102,101,98.1,98.9
CN(C)c1ccc(/C=C/c2nc3ccccc3s2)cc1,94.8,89.3,96.6,94.9
N=c1n(CC(=O)c2ccc([N+](=O)[O-])cc2)c2ccccc2n1Cc1ccc(Cl)cc1,99.6,101,99.2,99.4
